Bioassay records: PubChem BioAssay, National Center for Advancing Translational Sciences (NCATS)
HT1080 IDH1KD tx: kills HT-1080 cells with IDH1 knockdown. HT-1080 IDH1 knockdown viability, ATP luminescence, 48 h. Potency, µM (titrated, usually from 46.1 µM), inactives show at the top dose activity, negative = toxicity, actives largely listed as cytotoxic. hit rate 2% among 360,000. AID 686971;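 note: potency is the fitted concentration of half-maximal effect; 0% = DMSO wells and -100% = cell-free medium wells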
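Assay cells: HT-1080 with IDH1 knockdown, 750 per well, RPMI/5% FBS. Exposure: 48 h at 37 °C following 2 h pre-incubation. Read: CellTiter-Glo luminescence; fitted concentration-response, curve class assigned.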
DT40 TDP1 CPT: growth inhibition of DT40 Tdp1-/-;hTDP1 cells with camptothecin (screen for TDP1 inhibitors); chicken DT40 Tdp1-/-;hTDP1 cells + 20 nM CPT, ATP luminescence, 48 h; Potency, µM (highest dose often 46.2 µM), without a hit: at the top dose activity change, negative = growth inhibition, usual class: inhibitors; hit rate 12% among 420,000; AID 686979; note: potency is the fitted concentration of half-maximal effect; nearly all actives have a fitted effect of over 55% in size
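Cell growth measured by CellTiter-Glo luminescence after a minimum 48 h, 37 C compound exposure with 20 nM CPT in Tdp1-knockout DT40 cells stably expressing hTDP1, seeded 400/well; qHTS titration format.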
HT1080-NT tox: kills 2HG-producing HT-1080-NT fibrosarcoma cells; Potency, µM (series often up to 46.1 µM), without a hit: at the highest dose activity, negative = less viability, most hits filed as cytotoxic; hit rate 1.6% among 360,000; HT-1080-NT fibrosarcoma viability, CellTiter-Glo ATP luminescence, 48 h;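 note: NT is the 2HG producing partner of a matched IDH1 knockdown line; potency is the fitted concentration of half-maximal effect; 0% = DMSO-treated cells and -100% = media-only wells without cells; nearly all actives have a fitted effect of over 55% in size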
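Fibrosarcoma NT cells, 750 per well in 5% FBS RPMI, were exposed to compound for 48 hours. Viability: CellTiter-Glo luminescence.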
TDP1 cell noCPT: qHTS for Inhibitors of human tyrosyl-DNA phosphodiesterase 1 (TDP1): qHTS in cells in absence of CPT. DT40 Tdp1-/- hTDP1 cells, no CPT, ATP luminescence, 48 h. Potency, µM (highest dose often 46.2 µM), for inactives: at the highest dose activity change, negative = growth inhibition, most hits filed as inhibitors. hit rate 15% among 420,000; note: potency is the fitted concentration of half-maximal effect; nearly all actives have a fitted effect of over 55% in size
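Growth of hTDP1-complemented DT40 Tdp1-knockout cells is measured by ATP luminescence after at least 48 hr compound exposure at 37 °C, with DMSO substituting for the 20 nM CPT used in the parallel screen.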
IL-1B inflam inh: blocks inflammasome-driven IL-1 beta release. THP-1 LPS/ATP IL-1B secretion, AlphaLISA, 16 h; hits give low values. activity change, % at 57.5 µM. hit rate 4.7% among 360,000; in the data active = activity change below about -50%; inconclusive = mostly about -30% to -49%
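Secreted IL-1B measured by AlphaLISA bead assay after 16 h compound exposure of THP-1 cells; compounds (final up to 57.5 uM) added 1 h before LPS (250 ng/mL) and ATP (1.25 mM) stimulation; lower signal means less secretion.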
* marks the source's active call; other numbers are inactive results; u = inconclusive; x = not tested or not shown; ! = not active in a repeat; [ ] = another dose, or the depositor's remark. Rows were chosen to be rich in hits. Some 19% of all compounds tested hit in one or more screens of this group. Unless noted, calls come from the whole dose curve; as a rule, active = well fitted curve in the direction sought with a large enough effect; inconclusive = small, poorly fitted or top-dose-only effect, or another doubt; inactive = no such curve, though single readings can be large; an effect the other way counts as inactive or inconclusive. Unless noted, % is set by controls: 0 for no effect and ±100 for the full control effect.

SMILES	HT1080 IDH1KD tx	DT40 TDP1 CPT	HT1080-NT tox	TDP1 cell noCPT	IL-1B inflam inh
O=[N+]([O-])c1cc(C(F)(F)F)ccc1NCCc1c[nH]c2ccccc12	7%	-26%	-3%	u	-96*
CCCN(CCC)C(=O)Cn1c(=O)n(-c2ccc(CC)cc2)c(=O)c2c3c(sc21)CCC3	x	u	x	16µM*	x
COc1ccccc1C(=O)O/N=C(\N)c1ccccn1	u	-2%	u	-39%	-3
COc1ccc(N(C)S(=O)(=O)c2cccc(C(=O)NCc3ccc(C)cc3)c2)cc1	-11%	u	-10%	u	-59*
O=C(CCn1c2c(c3ccccc31)CCCC2)NNC(=O)c1ccc([N+](=O)[O-])cc1	-1%	21µM*	-1%	12µM*	-2
c1ccc(-c2nc(-c3cnc4ccccc4n3)cs2)cc1	x	-41%	x	-19%	x
Cc1cc(N2CCOCC2)nc2ccc(NC(=O)CCC(=O)N3CCCC(C)C3)cc12 (configuration not stated)	-1%	-4%	-12%	-28%	-1
COCCNC(=O)c1ccc(NS(=O)(=O)c2ccc3[nH]c(=O)[nH]c3c2)cc1	3%	3%	-2%	-2%	4
CCOc1ccc(S(=O)(=O)Nc2cccc(C(=O)N3CCN(c4ccc(OC)cc4)CC3)c2)cc1	-4%	-12%	-5%	-25%	-8
C=CC[C@H](CC(=O)N[C@H](CO)Cc1ccccc1)C(=O)N[C@H](COC(=O)[C@@H](CC=C)Cc1ccc(F)cc1)Cc1c[nH]c2ccccc12	-7%	-2%	-5%	-10%	-10
COC(=O)C(=Cc1ccccc1[N+](=O)[O-])C(=O)OC	0%	8.2µM*	u	12µM*	-66*
CCCCN1C(=O)C(NC(C)=O)c2cc(Br)ccc21 (configuration not stated)	-1%	u	-1%	21µM*	17
C=CCNC(=O)c1ccc2nc(-c3ccccc3)c(-c3ccccc3)nc2c1	-6%	u	-4%	u	-12
CC(=O)Nc1ccc(-c2ccnc3c2CC(C)(C(=O)Nc2ccc(C(C)C)cc2)O3)cc1 (configuration not stated)	u	23µM*	u	21µM*	-84*
CCOc1cc(CNc2ccc(S(N)(=O)=O)cc2)ccc1OCC(=O)NC(C)(C)C	-13%	-23%	-10%	u	0
CCCc1c(-c2cccc(Cl)c2)ncn1Cc1ccccc1OC	u	5.8µM*	u	9.2µM*	u
COC(=O)c1cc(=O)n(CCc2ccccc2F)c(=Nc2ccc(F)c(Cl)c2)s1	18µM*	15µM*	21µM*	8.2µM*	-101*
CCCNC(=O)C(Cc1cccc(C#N)c1)NC(=O)c1cccc([N+](=O)[O-])c1 (configuration not stated)	-1%	-22%	1%	-22%	1
O=C1NC(=S)S/C1=C\c1ccc(SCc2ccco2)o1	-6%	18µM*	-8%	u	4
CCNC(=O)c1cc2c(c(-c3cccc(-c4cc5ccccc5o4)c3)n1)[C@H](CCO)N(C(=O)NC(C)C)C2	u	21µM*	u	9.2µM*	-23
Cc1ccc(NC(=O)c2cc(N3C(=O)C=CC3=O)ccc2Cl)cc1C	2%	5.2µM*	-9%	4.6µM*	-14
Cc1cc(NC(=O)c2coc(=O)c(Br)c2)ccc1C(C)C	21µM*	0.52µM*	u	1.8µM*	x
CCOC(=O)c1sc2nc(C)cc(C)c2c1N	-16%	0%	0%	-12%	0
CC(C)(C)c1cc(O)c(C(C)(C)C)cc1O	x	11µM*!	x	12µM*!	x
COc1cc(CNc2ccc3[nH]c(=O)[nH]c3c2)ccc1OCc1ccc(F)cc1	-25%	u	-10%	-23%	-7
SMILES	HT1080 IDH1KD tx	DT40 TDP1 CPT	HT1080-NT tox	TDP1 cell noCPT	IL-1B inflam inh
Cc1cc(C)n(/N=C/c2ccccc2O)c(=O)c1	3%	8%	10%	0%	0
Cc1sc2nc(CN3CCOCC3)nc(NS(=O)(=O)c3ccccc3)c2c1C	14%	-14%	15%	-6%	4
CC(C)(C)C(=O)N1NC(=Nc2ccccc2)SC1(C)C	-10%	-28%	-4%	21µM*	x
O=C(Nc1ccc(N2CCN(C(=O)c3ccco3)CC2)c(Cl)c1)c1c(F)c(F)c(F)c(F)c1F	-8%	15µM*	-7%	18µM*	-90*
COc1ccc(OC)c(NC(=O)C2(C)CCN2C(=O)CCC2CCCC2)c1 (configuration not stated)	-14%	16µM*	-2%	u	-4
CCOc1ccc(-c2nc3c(c(CC)nn3-c3ccccc3)c3cc(OC)c(OC)cc23)cc1	x	-19%	x	-5%	x
CC[C@]12c3[nH]c4cc(-c5ccco5)ccc4c3CCN1C(=O)[C@@H](CC(=O)NCc1ccc(OC)c(OC)c1)C[C@@H]2C(=O)N1CCN(C(=O)c2ccco2)CC1	-8%	u	-3%	u	u
Cc1nn(C)c(Cl)c1CN1CCCC(C(=O)Nc2ccc(-c3cscn3)cc2)C1 (configuration not stated)	-4%	16µM*	-6%	u	-69*
Cc1ccc(CNC(=O)c2cnc(N3CCCCC3)c3ccccc23)cc1	x	u	x	16µM*	x
OCCn1ccc(-c2ccccc2OCc2ccc(F)cc2)n1	3%	u	-9%	21µM*	-8
CC(O)C(=O)O (configuration not stated)	x	0%	x	-11%	x
Cc1ccccc1N(CC(=O)NCC1CCCO1)C(=O)CNS(=O)(=O)c1ccc(F)cc1 (configuration not stated)	11%	1%	4%	-11%	-12
Cc1nc2ccccc2n1CCOc1ccc(F)cc1	-4%	u	-2%	18µM*	-7
Cc1cc(C)cc(NC(=O)c2cc(C)n(Cc3cccs3)c2C)c1	u	29µM*	u	18µM*	-9
CN(Cc1ccccc1)C(=O)c1ccc(NC(=O)Cc2ccc(NC(=O)C3CCCN(C(=O)CCc4ccccc4)C3)cc2)cc1 (configuration not stated)	-20%	10µM*	-2%	15µM*	27
O=C(N/N=C/c1ccccn1)c1cc(-c2cccc3ccccc23)n[nH]1	-24%	u	-29%	-27%	0
COC(=O)[C@H]1[C@H]2C[C@@H]3c4[nH]c5cc(OC)ccc5c4CCN3C[C@H]2C[C@@H](OC(=O)c2cc(OC)c(OC)c(OC)c2)[C@@H]1OC	u	16µM*!	u	u	-29
